Over roughly 33,000 sequences, “E-score (-0.5 to 0.5)” has its median near -0.016; the highest 2% begin near 0.31. Shown is part of a subset that was picked to be rich in the highest values.
Each sequence was assayed against Cst6 (UniProt P40535) (assay: PBM E-score (8-mer binding enrichment) (E-score (-0.5 to 0.5)); higher = stronger / more preferred TF binding). Conditions: protein concentration: 200 nM; construct: GST-DNA-binding domain.
Experimental: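 Universal 'all 10-mer' protein binding microarrays (Agilent AMADID 015681) probed with GST-tagged S. cerevisiae TFs (full-length or DBD) made by in vitro transcription/translation (PURExpress), about 100-200 nM. Bound TF was detected with fluorescent anti-GST. Each ungapped 8-mer (which stands for itself and its reverse complement) is scored by the PBM enrichment score (E-score), a modified Wilcoxon-Mann-Whitney statistic from -0.5 to +0.5, computed with the Universal PBM Analysis Suite. Scale: above 0.35 generally sequence-specific binding.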

Sequence of UniProt P40535 (P40535 whole entry, the tested form may be a part): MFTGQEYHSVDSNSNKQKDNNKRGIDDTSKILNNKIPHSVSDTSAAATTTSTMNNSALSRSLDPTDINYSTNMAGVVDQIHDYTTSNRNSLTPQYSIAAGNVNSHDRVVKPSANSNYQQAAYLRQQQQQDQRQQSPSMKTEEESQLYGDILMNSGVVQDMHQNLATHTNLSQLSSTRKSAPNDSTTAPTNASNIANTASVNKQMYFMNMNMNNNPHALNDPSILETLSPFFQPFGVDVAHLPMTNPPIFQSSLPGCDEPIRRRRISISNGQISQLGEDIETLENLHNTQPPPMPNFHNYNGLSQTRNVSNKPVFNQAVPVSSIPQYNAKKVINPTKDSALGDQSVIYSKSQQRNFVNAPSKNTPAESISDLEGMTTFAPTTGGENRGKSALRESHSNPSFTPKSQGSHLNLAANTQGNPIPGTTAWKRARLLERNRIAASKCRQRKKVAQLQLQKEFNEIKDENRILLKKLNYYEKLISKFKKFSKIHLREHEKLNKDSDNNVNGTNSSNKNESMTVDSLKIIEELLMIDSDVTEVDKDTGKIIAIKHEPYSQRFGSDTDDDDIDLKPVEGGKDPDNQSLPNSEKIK

Sequence	PBM E-score
CGTCATGA	0.461
ACGTTATG	0.333
CCACACTA	0.149
AGAGATCA	-0.0737
ATTGAAAC	0.194
AAACGTTG	-0.106
CTAAATTA	0.262
ATAAATAA	0.335
ATGCCGAA	0.0887
ATGACGCA	0.485
GTGACTCA	0.228
AGATTCAC	-0.122
GGGTCACC	-0.153
ATGATCAT	0.198
ACTCCGAA	-0.169
GCACTGCC	0.0838
CGACAACA	0.243
TAATATCA	0.319
GCACGTAA	0.232
AGATTACG	0.386
AGACGCAT	-0.0757
TCTCGTCA	0.329
ATCATTGC	0.188
CTAATTAC	0.243
CCTCATCG	0.00595

Sequence	PBM E-score
AAACGGCG	0.369
CATCATCA	0.409
ACAATGAC	0.336
GTCCGAGA	0.0681
CATATATA	0.272
TAACTGTA	0.032
ATGACGTA	0.498
AATTACGT	0.462
AAAATGAT	0.298
ATAATGAT	0.334
ACGACGTC	0.218
ACGTTAGG	0.112
TTACGCAA	0.438
GTCATGAC	0.374
CCCAAAAC	0.105
ATCAGTGA	0.136
CTTAGCAA	-0.0618
CACATCAA	0.162
AATATTAG	0.185
CAAGGTTC	-0.155
AAACAGGA	0.0722
GTAATTTA	0.333
CGTCAGAG	0.365
CCAAAAAA	0.279
CAAACCTC	-0.272

Sequence	PBM E-score
CGTATGAC	0.443
CGTATGGC	0.23
CACAGTGG	-0.124
GGGGTGAC	0.284
ATAATGGA	0.109
ATTCTTAG	0.0174
CAACCAAG	0.0364
GCTTCCTA	-0.0171
GCATCGAA	-0.0745
CATTCGTC	0.148
AATTAATT	0.311
CGATGACC	0.0541
AAGACGTC	0.28
ATCATCAC	0.341
GCGGCGCA	0.197
TGACATAA	0.477
AATACGCA	0.124
AATACGGG	-0.0401
ACGCCGAA	0.0504
ATGGCACG	0.111
CAGCGCCC	-0.0102
CAGACGTC	0.113
CCTTGCAA	-0.186
CTGGAGCA	-0.0734
GAGGAGGA	-0.288

Sequence	PBM E-score
AACAATAA	0.204
AAACGTAG	-0.0946
AGTATGGG	-0.162
CACTTACC	0.0685
CTATGTCA	0.392
ACACGTAC	-0.0236
CCGGTGAA	0.0804
GCGCGTCA	0.381
ATTGATGA	0.296
CTTCCTTC	-0.24
TGCGTCCA	-0.0683
CCATTACC	-0.00808
GCTTCGAA	-0.0925
AAGGTAAT	0.129
GGTAATAA	0.247
CGGACGTC	0.252
ATGTCTTC	-0.153
ATCTCTCG	-0.0585
GCCCAGGC	-0.318
CCTAATAA	0.00168
ATTAGGTA	0.261
CTAAAAAA	0.273
GGCTCCCC	-0.226
AATTCGCT	0.238
ACCTTCAA	-0.00754
